The record followed here is PubChem BioAssay (NCI).

Compounds without any hit were thinned out: in the full panel of roughly 83,000, 20% have a hit.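 Negative percent growth values reflect cell death: -40 means 40% of the cells present at the start died, and -100 means all died.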 A number with no mark means an inactive call. The source made the active and inactive calls. The calls were made as follows: active = growth percent below 10; inactive = the rest.

For the assay, the system named is HL-60(TB) leukemia. The assay is described as follows: NCI-60 one-dose screen, 48 h (100 = growth as untreated, 0 = no growth, -100 = all killed). The conditions noted are these: 10 µM unless noted.
As to `COc1cccc(CCC(=O)c2cc3c(N)c(C(=O)Nc4ccccc4)sc3nc2C)c1`, the growth was 6.59% (active). As to `COc1ccc(-c2cc(-c3cc(OC)c(OC)c(OC)c3)c(C#N)c(=O)n2CCCCC(=O)NO)cc1`, the growth is 44%. For `COc1cc2nc(N3CCCC3)nc(NCCc3ccccc3)c2cc1OC` the value was -53.6% (active); for `CC1=CC2C(C(O)CC3(C)C2CC(C)C32OCOC23COCO3)C2(C)C/C(=C/O)C(=O)C=C12` (stereo unspecified), -12.3% (active); for `CC1OC(OC2C(OC3CCC4(C)C(CCC5(C)C4CC=C4C6CC(C)(C)CCC6(CO)C(O)CC45C)C3(C)C)OC(C(=O)O)C(OC3OC(COC4OC(CO)C(O)C(O)C4O)C(O)C(O)C3O)C2O)C(O)C(O)C1O` (stereo unspecified), -73% (active). With `ClC1=C(Br)C(Br)(Br)C(=C(Br)Br)C1(Br)Br`, the growth was 29.8%. Turning to `CC(C)/C=C/CC[C@](C)(O)[C@H]1CC[C@]2(C)[C@@H]1CC[C@@H]1[C@@]3(C)C/C(=C/c4cccc(C(F)(F)F)c4)C(=O)C(C)(C)[C@@H]3CC[C@]12C`, the growth was 92.9%.

Consider `O=C(O)c1ccc(P(=O)(O)O)c([N+](=O)[O-])c1`, for which the growth was 100%. As for `Oc1[nH]c2ccccc2c1/C=c1/ccc2c(c1)N=C(c1ccc(C(F)(F)F)cc1)N=2`, the figure is 74.3%. For `CC[C@]1(O)CC2CN(CCc3c([nH]c4ccccc34)C(C(=O)OC)(c3cc4c(cc3OC)N(C=O)[C@H]3[C@@](O)(C(=O)OC)[C@H](OC(C)=O)[C@]5(CC)[C@@H]6C[C@@H]6CN6CC[C@]43[C@@H]65)C2)C1` (stereo partly specified) the value was 0.642% (active); for `ClCc1cccc(CSc2ncnc3c2ncn3Cc2cccc(CCl)c2)c1`, 23.7%. For `O=C1c2ccccc2C(=O)c2cc(Cn3c[n+](Cc4ccc5ccccc5c4)c4ccccc43)ccc21` the value was -49.2% (active); for `COc1ccc(-c2nc3sccn3c2-c2ccnc(S(C)(=O)=O)n2)cc1`, 55.4%. Consider `O=C(/C=C/c1ccco1)Nc1ncc(Cc2ccc(F)cc2)s1`, for which the growth is -41.6% (active). As for `COc1cc2cc(Oc3ccc(NC(=O)c4cc(C(F)(F)F)cc(C(F)(F)F)c4)cc3)c(C)nc2cc1OC`, the figure is 50.4%.

For the compound `Cc1cc2nc(CN)[nH]c2cc1C`, the growth was 96.6%. As for `Cc1c(C)c2c(c(C)c1NC(=O)CCCCCCC(=O)O)CCC(C)(CCCC(C)CCCC(C)CCCC(C)C)O2` (stereo unspecified), the figure is 75.1%.

In the case of `C=CC(=O)N1CCN(c2cccc(Oc3nccc(Nc4nnc(-c5ccc(Br)cc5)s4)n3)c2)CC1`, the growth is 51.1%. Take `Cc1ccc(Oc2c(/C=N/NC(=O)Cn3c(=O)sc4ccccc43)c(C)nn2-c2ccccc2)cc1`: the growth is 4.2% (active). As for `COc1ccc(N=C2NN=C(c3c[nH]c4ccccc34)CS2)cc1OC`, the figure is 47%. Consider `CN(C)C(=O)OCc1nc2c(N3CCOCC3)nc(-c3ccccc3)nc2n1C`, for which the growth was -29.2% (active).

`C[Si](C)(C)C(c1ccccc1)c1ccccc1`: the growth was 80.5%. As for `Cc1cc(SC#N)ncn1`, the figure is 102%; as for `O=C(/C=C/c1ccc(Cl)cc1)/C=C/c1cc2ccccc2[nH]c1=O`, 55.6%. For `Cn1c(=O)c2c(nc(Nc3cc(=O)[nH]c(=O)[nH]3)n2Cc2ccccc2)n(C)c1=O` the value was 90.6%; for `CCc1ccc(CCC(=O)Nc2ncc(Cc3ccccc3)s2)o1`, -40% (active).
